Source: article PMC5540273 (PLoS ONE, 2017)

Columns and labels:
Conditions in all cases: concentration: 1 μM, replicates: in singlicate; n = 1
[1] = system: T1, JNK3
T1 construct: gene MAPK10

[2] = system: KIT-autoinhibited
[3] = system: KIT
[4] = system: LATS1
[5] = system: LATS2
[6] = system: LCK
[7] = system: LIMK1
[8] = system: LIMK2
[9] = system: T2, LKB1
T2 construct: gene STK11

[10] = system: T3, LOK
T3 construct: gene STK10

[11] = system: LRRK2
[12] = system: LTK
[13] = system: LYN
[14] = system: T4, LZK
T4 construct: gene MAP3K13

[15] = system: MAK
[16] = system: MAP3K15
[17] = system: MAP3K1
[18] = system: MAP3K2
[19] = system: MAP3K3
[20] = system: MAP3K4
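Further: KINOMEscan kinase panel screen.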

Row | Structure (SMILES) | %Inh [1] | %Inh [2] | %Inh [3] | %Inh [4] | %Inh [5] | %Inh [6] | %Inh [7] | %Inh [8] | %Inh [9] | %Inh [10] | %Inh [11] | %Inh [12] | %Inh [13] | %Inh [14] | %Inh [15] | %Inh [16] | %Inh [17] | %Inh [18] | %Inh [19] | %Inh [20]
1 | Cn1cnc2c(N)ncnc21 [SKF-97623] | 0% | 35% | 0% | 22% | 0% | 0% | 0% | 0% | 36% | 4% | 0% | 0% | 0% | 2% | 0% | 0% | 0% | 0% | 0% | 0%
2 | Cl.Cl.Cl.N#Cc1ccc(CCNc2nccc(-c3cccc(CN4CCNCC4)c3)n2)cc1 [GSK2137462] | 22% | 0% | 29% | 15% | 36% | 12% | 18% | 38% | 1% | 0% | 0% | 0% | 1% | 0% | 8% | 0% | 15% | 5% | 0% | 0%
3 | CC(=O)c1c(C)c2cnc(Nc3ccn(C)n3)nc2n(C2CCCC2)c1=O | 0% | 0% | 0% | 0% | 4% | 8% | 23% | 0% | 0% | 15% | 0% | 0% | 10% | 0% | 0% | 0% | 0% | 0% | 0% | 0%
4 | Nc1ncnc2occ(-c3ccc4c(c3)CCN4C(=O)Cc3cc(F)ccc3F)c12 [GSK2645446] | 0% | 0% | 66% | 0% | 19% | 5% | 0% | 22% | 0% | 33% | 0% | 0% | 0% | 0% | 0% | 0% | 0% | 6% | 0% | 50%
5 | COc1nccc(-c2c(-c3ccc(F)cc3)ncn2CCCN2CCOCC2)n1 [SB-282852] | 51% | 20% | 0% | 0% | 27% | 25% | 0% | 0% | 0% | 45% | 0% | 0% | 0% | 0% | 29% | 0% | 0% | 0% | 13% | 7%
6 | CCn1c(-c2ccccc2)nc2cnccc21 [SB-733416] | 7% | 0% | 8% | 0% | 0% | 18% | 20% | 0% | 0% | 0% | 51% | 0% | 0% | 0% | 11% | 22% | 14% | 2% | 0% | 0%
7 | CCCCc1nn2ncccc2c1-c1ccnc(NC2CC2)n1 [GW684374] | 82% | 0% | 67% | 0% | 0% | 17% | 33% | 34% | 0% | 0% | 0% | 0% | 0% | 0% | 19% | 0% | 3% | 0% | 0% | 6%
8 | Cc1c(Cn2c3ccccc3n3c(=O)cc(N4CCOCC4)nc23)cccc1C(F)(F)F [GSK2306394] | 4% | 0% | 7% | 0% | 0% | 11% | 0% | 3% | 0% | 0% | 33% | 11% | 0% | 0% | 15% | 0% | 14% | 2% | 0% | 18%
9 | CSc1ccc(-c2nc3n(c2-c2ccncc2)CCC3)cc1 [SKF-105561] | 59% | 0% | 0% | 31% | 13% | 0% | 0% | 0% | 0% | 8% | 0% | 31% | 8% | 45% | 0% | 16% | 0% | 3% | 0% | 9%
10 | COc1ccc(Nc2nccc(N3CCC(NC(=O)C(C)c4ccc(Cl)cc4)C3)n2)cc1 (stereo not drawn) [GSK1379735] | 0% | 5% | 31% | 4% | 0% | 33% | 19% | 0% | 0% | 0% | 51% | 61% | 0% | 0% | 9% | 11% | 5% | 0% | 0% | 16%
11 | O=c1cc(N2CCOCC2)nc2n(Cc3cccc(Cl)c3Cl)c3ccccc3n12 [GSK2299009] | 3% | 0% | 36% | 0% | 16% | 43% | 4% | 24% | 8% | 0% | 0% | 39% | 0% | 0% | 15% | 3% | 7% | 21% | 0% | 0%
12 | COc1ccc(CSc2nnc(-c3ccc4c(c3)CCO4)o2)cc1 | 0% | 0% | 0% | 0% | 0% | 0% | 0% | 0% | 6% | 0% | 0% | 0% | 0% | 3% | 0% | 0% | 0% | 0% | 0% | 8%
13 | COC(=O)c1cccc(NC(=O)NC2CCN(c3ccnc(Nc4ccc(OC)cc4)n3)C2)c1 (stereo not drawn) [GSK1379746] | 0% | 0% | 44% | 0% | 0% | 11% | 0% | 3% | 0% | 0% | 0% | 15% | 0% | 34% | 15% | 0% | 0% | 0% | 0% | 12%
14 | O=C(Nc1n[nH]c2nc(-c3cccs3)c(Br)cc12)C1CCCC1 [SB-743341] | 46% | 13% | 36% | 20% | 0% | 38% | 2% | 15% | 0% | 26% | 28% | 17% | 0% | 36% | 77% | 32% | 49% | 5% | 28% | 0%
15 | CNc1nc(-c2ccc3c(N)n[nH]c3c2)cc(N2C[C@@H](C(=O)Nc3ccccc3)CC[C@H]2C)n1 [GSK2298859] | 3% | 0% | 4% | 0% | 3% | 22% | 0% | 13% | 7% | 0% | 0% | 0% | 0% | 20% | 9% | 0% | 0% | 0% | 0% | 0%
16 | O=C1NC(=O)C(c2ccc(Cl)cc2)=C1Nc1ccc(O)cc1 [SB-340867] | 0% | 0% | 0% | 17% | 0% | 5% | 11% | 0% | 13% | 0% | 0% | 0% | 8% | 0% | 7% | 7% | 0% | 0% | 11% | 28%
17 | Nc1cccc(-c2ccc3c(N)n[nH]c3c2)n1 [GSK2192730] | 0% | 0% | 14% | 0% | 17% | 0% | 0% | 2% | 7% | 0% | 0% | 0% | 0% | 0% | 26% | 0% | 23% | 0% | 0% | 25%
18 | CNc1nc(-c2ccc3c(N)n[nH]c3c2)cc(N2C[C@@H](C(=O)NC3CCCCC3)OC[C@H]2C)n1 [GSK2375584] | 0% | 7% | 20% | 0% | 15% | 19% | 8% | 24% | 0% | 0% | 0% | 0% | 0% | 35% | 0% | 0% | 0% | 0% | 0% | 0%
